TGFb SMAD3 inh: TGF-b pathway inhibition; HepG2 CAGA-GFP TGF-b/SMAD3 reporter, GFP fluorescence, 18 h; TGF-beta stimulated, 500 pg/mL final; Potency, µM (doses to about 46.1 µM), for the others: at the highest dose activity, negative = inhibition, usual class: inhibitors; 410,000 compounds, 1.2% hits; note: potency is the fitted concentration of half-maximal effect; % is set by controls: 0 for no effect and ±100 for the full control effect; nearly all actives have a fitted effect of over 65% in size
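First, reporter cells (HEPG2 CAGA-GFP) rested 2 h at 37 degrees C. Next, compounds were pinned in and TGF-beta added to 500 pg/mL final. After 18 h, GFP was imaged per cell and summed per well.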
TDP1 block: TDP1 (human) enzyme inhibition; Potency, µM (series often up to 130 µM), without a hit: at the top dose activity change, negative = inhibition, actives largely listed as inhibitors; recombinant TDP1, AlphaScreen DNA substrate cleavage; Q9NUW8; 350,000 compounds, 0.28% hits; note: potency is the fitted concentration of half-maximal effect; % is set by controls: 0 for no effect and ±100 for the full control effect; nearly all actives have a fitted effect of over 40% in size
Target sequence (Q9NUW8 whole entry, looked up): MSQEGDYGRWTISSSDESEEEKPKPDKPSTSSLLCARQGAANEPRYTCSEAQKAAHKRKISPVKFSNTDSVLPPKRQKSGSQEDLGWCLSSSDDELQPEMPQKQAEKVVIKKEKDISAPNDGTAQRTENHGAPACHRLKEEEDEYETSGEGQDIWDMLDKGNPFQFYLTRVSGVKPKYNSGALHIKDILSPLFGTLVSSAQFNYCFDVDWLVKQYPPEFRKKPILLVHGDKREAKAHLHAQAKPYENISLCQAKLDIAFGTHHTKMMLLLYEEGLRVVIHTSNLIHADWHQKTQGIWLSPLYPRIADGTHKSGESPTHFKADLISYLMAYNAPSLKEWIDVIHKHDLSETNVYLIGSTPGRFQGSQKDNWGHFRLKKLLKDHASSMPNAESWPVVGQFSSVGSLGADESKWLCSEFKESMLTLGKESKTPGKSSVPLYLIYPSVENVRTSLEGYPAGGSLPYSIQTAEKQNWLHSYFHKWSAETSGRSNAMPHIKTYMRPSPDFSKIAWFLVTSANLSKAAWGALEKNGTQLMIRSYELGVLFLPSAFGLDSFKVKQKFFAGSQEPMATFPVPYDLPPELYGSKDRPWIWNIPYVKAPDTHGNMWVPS
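Here, a 5' biotin and 3' phosphotyrosine-FITC DNA oligonucleotide reports Tdp1 activity: intact substrate bridges AlphaScreen beads, while cleavage leaves a 3' phosphate and drops signal. All incubations at room temperature.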
TDP1 cell noCPT: qHTS for Inhibitors of human tyrosyl-DNA phosphodiesterase 1 (TDP1): qHTS in cells in absence of CPT | Potency, µM (doses to about 46.2 µM), for inactives: top-dose activity change, negative = growth inhibition, usual class: inhibitors | DT40 Tdp1-/- hTDP1 cells, no CPT, ATP luminescence, 48 h | 420,000 compounds, 15% hits; note: potency is the fitted concentration of half-maximal effect; % is set by controls: 0 for no effect and ±100 for the full control effect; nearly all actives have a fitted effect of over 55% in size
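Readout: luminescence from CellTiter-Glo after 30 min in the dark at RT. Cells: DT40 Tdp1-/- with stable hTDP1, 400/well. Exposure: compounds alone, ≥48 hr, 37 °C.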
IL1B secr inh: blocks inflammasome-driven IL-1 beta release | THP-1 LPS/ATP IL-1B secretion, AlphaLISA, 16 h; hits give low values | activity change, % at 57.5 µM | 360,000 compounds, 4.7% hits; in the data active = activity change below about -50%; inconclusive = mostly about -30% to -49%; note: % is set by controls: 0 for no effect and ±100 for the full control effect
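Secreted IL-1B measured by AlphaLISA bead assay after 16 h compound exposure of THP-1 cells; compounds (final up to 57.5 uM) added 1 h before LPS (250 ng/mL) and ATP (1.25 mM) stimulation; lower signal means less secretion.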
HepG2 viability: kills HepG2 cells in TGF-b inhibitor counter-screen. HepG2 CAGA-GFP viability, ATP luminescence, 18 h. Potency, µM (titrated, usually from 46.1 µM), inactives show top-dose activity change, negative = cytotoxicity, most hits filed as cytotoxic. 410,000 compounds, 0.76% hits. AID 588856; note: potency is the fitted concentration of half-maximal effect
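HepG2 CAGA-GFP cells (1000/well, DMEM with 1% FBS) received compound, then TGF-beta at 500 pg/mL final, and were incubated 18 hours at 37 degrees C. Viability was read by CellTiter-Glo luminescence. Media-only wells were set as complete cell-killing and DMSO as no toxicity.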
DT40 TDP1 CPT: growth inhibition of DT40 Tdp1-/-;hTDP1 cells with camptothecin (screen for TDP1 inhibitors) | chicken DT40 Tdp1-/-;hTDP1 cells + 20 nM CPT, ATP luminescence, 48 h | 420,000 compounds, 12% hits | Potency, µM (highest dose often 46.2 µM), inactives show top-dose activity change, negative = growth inhibition, most hits filed as inhibitors | AID 686979; note: potency is the fitted concentration of half-maximal effect; % is set by controls: 0 for no effect and ±100 for the full control effect; nearly all actives have a fitted effect of over 55% in size
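Chicken DT40 Tdp1-/- cells stably complemented with human TDP1 were seeded at 400 cells/well in medium containing 20 nM camptothecin, exposed to pin-transferred compounds, and grown at 37 °C for at least 48 hr. Viability was read as ATP luminescence.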
Numbers without * were called inactive; ? = inconclusive; . = no result shown; [ ] = dose if it differs, or a comment. Hits are enriched below; roughly 18% of the tested compounds scored in any of these assays. Unless noted, calls come from the whole dose curve; as a rule, active = well fitted curve in the direction sought with a large enough effect; inconclusive = small, poorly fitted or top-dose-only effect, or another doubt; inactive = no such curve, though single readings can be large; an effect the other way counts as inactive or inconclusive.

SMILES | TGFb SMAD3 inh | TDP1 block | TDP1 cell noCPT | IL1B secr inh | HepG2 viability | DT40 TDP1 CPT
Cc1cc(/N=C/C=C2/N(C)c3ccccc3C2(C)C)n(CCC#N)n1 | -16% | . | 6.5µM* | ? | -17% | 8.2µM*
CCCCNC(=O)C(=O)NCC1CCCN1S(=O)(=O)c1cccs1 (stereo not given) | 0% | . | -20% | 7 | -1% | -5%
CC(=O)N/C(=C\c1ccccc1)C(=O)OCc1ccc(F)cc1 | -10% | 5% | -1% | -13 | -8% | -12%
COc1ccc(Br)cc1CN(C)CC(=O)Nc1cccc(S(=O)(=O)N2CCCC2)c1 | ? | 2% | 10µM* | -52* | 3% | 15µM*
COc1ccc(C(=O)Nc2ccc3ncccc3c2)cc1 | -9% | . | ? | -24 | -13% | 5.8µM*
CCC(NC(=O)c1ccc2nc(Cc3ccc(OC)cc3)oc2c1)c1ccncc1 (stereo not given) | ? | 5% | 3.7µM* | -17 | -46% | 7.3µM*
CCC[C@@H](CN1CCC[C@H]1CN1C(N)=NC[C@H]1CC(C)C)N1C[C@@H]([C@H](C)CC)N(CCCC2CCCC2)C1=N | 5% | -7% | 16µM* | -58* | -15% | 21µM*
NC(=O)NC(=O)COC(=O)c1cccnc1Nc1ccccc1F | 0% | 5% | -6% | -25 | -14% | -5%
CCCOc1cccc(NC(=O)c2c(-c3ccccc3Cl)noc2C)c1 | 8% | -8% | 8.2µM* | . | -1% | 9.2µM*
CN(CC(=O)Nc1ccc(F)c(F)c1F)C(=O)C1CCCO1 (stereo not given) | 16% | . | -1% | -13 | -6% | 0%
CC1=C(C)CC2(SC1)C(=O)N(c1ccccc1)N=C2N (stereo not given) | 14% | 8% | 21µM* | -8 | -56% | 7.3µM*
CCN1CCN(c2cc(C)c3cc(NC(=O)c4cc(Br)ccc4Cl)ccc3n2)CC1 | ? | 6% | ? | . | 10µM* | ?
CSC1=NC(C(Cl)(Cl)Cl)N=C(c2ccccc2)N1 (stereo not given) | 1% | 3% | 3.7µM* | 40 | -4% | 2.6µM*
COc1cc(NC(=O)Nc2nc(C(N)C(C)C)cs2)cc(OC)c1OC (stereo not given) | -9% | . | ? | -5 | -11% | ?
COc1cccc(C(=O)c2sc(Nc3ccc(F)c(Cl)c3)nc2N)c1 | 3% | -3% | -16% | . | -3% | 2%
Cc1ccc(CSCC(=O)N(C)CC(=O)Nc2ccc(Cl)c(Cl)c2)cc1 | -29% | . | ? | -6 | 1% | ?
O=C(Nc1ccc(Nc2ccccc2)cc1)c1ccc(Cl)cc1Cl | 7% | . | ? | ? | -33% | 15µM*
COc1cc(CCc2ccccc2)c(C(=O)O)c(O)c1CC=C(C)C | ? | . | 18µM* | -27 | -41% | 23µM*
COCCn1nnnc1C(c1cc2cc(OC)ccc2[nH]c1=O)N1CCC(Cc2ccccc2)CC1 (stereo not given) | 14% | 6% | 23µM* | ? | -7% | 15µM*
Cc1nc([N+](=O)[O-])c(Br)n1CC(=O)c1ccc(F)cc1 | 0% | 0% | 16µM* | -97* | -14% | ?
COc1cc(OC)cc(N(C(=O)c2ccco2)C(C(=O)NC2CCCC2)c2ccc(N(C)C)cc2)c1 (stereo not given) | -11% | 10% | ? | -3 | -1% | ?
CCOC(=O)CCCCN(Cc1ccccc1F)S(=O)(=O)c1ccc(F)c(C(=O)Nc2cc(Cl)cc(Cl)c2)c1 | -12% | -5% | ? | . | -11% | ?
CCc1cccc(N2C(=O)CS(=O)(=O)C23C(=O)N(Cc2ccc(F)cc2)c2ccc(C)cc23)c1 (stereo not given) | 2% | 7% | 23µM* | . | -36% | ?
CC1CCCCN1c1ncnc(N)c1[N+](=O)[O-] (stereo not given) | 7% | 5% | ? | -78* | 1% | ?
Clc1ccc(N2CCN(c3cnc4ccccc4n3)CC2)cc1 | 6% | 8% | ? | -9 | -10% | 23µM*
SMILES | TGFb SMAD3 inh | TDP1 block | TDP1 cell noCPT | IL1B secr inh | HepG2 viability | DT40 TDP1 CPT
CC1(C(=O)NS(=O)(=O)C2CC2)CCCN(C(=O)c2cc3ccccc3s2)C1 (stereo not given) | -4% | . | 0.82µM* | 14 | 9% | 0.65µM*
COC(=O)C1=C[C@@H](C(=O)OC)C2C3=C(C(=O)[C@]2(C)NC(=O)c2ccccc2)[C@H](C)n2c(=O)n(-c4ccccc4)c(=O)n2[C@@H]3C1 (stereo not given in full) | -9% | 6% | . | . | -11% | .
Oc1[nH]c2ccccc2c1N=Nc1ccc(C(F)(F)F)cn1 | 9% | 2% | -7% | 29 | 3% | 2%
O=C(NCc1ccccn1)C(=O)NCC1OCCN1S(=O)(=O)c1ccc(F)cc1 (stereo not given) | 0% | -5% | 20% | 9 | 13% | -6%
COc1ccccc1Cc1c(-c2ccc(C)cc2)nc2ccc(Br)cn12 | ? | . | 23µM* | -24 | -3% | 21µM*
CCN(CC)c1ccc(NC(=O)CCNS(=O)(=O)c2ccc3c(c2)CCC(=O)N3)c(C)c1 | -11% | 12% | 16µM* | 30 | -11% | ?
CC(=NNC(=O)CSc1nc2ccccc2o1)c1ccco1 | 0% | 0% | 3% | 6 | 5% | -11%
O=c1c2c(nc3nc(SCc4ccccc4)[nH]n13)CCC2 | -15% | 6% | -17% | 19 | 2% | -22%
COC(=O)c1ccc(N2CCN(CC(=O)c3ccc(C)cc3)CC2)c([N+](=O)[O-])c1 | -9% | . | -12% | 18 | -2% | ?
O=C1CSc2ccc(C(=O)Nc3cccc(S(=O)(=O)Nc4ccc(Br)cc4)c3)cc2N1 | 13µM* | 5% | 8.2µM* | ? | 16µM* | 18µM*
Cc1cccc(Oc2cc([N+](=O)[O-])cc3c2C(=O)Nc2ccccc2O3)c1 | ? | 3% | 13µM* | 0 | -11% | ?
CCc1ccc(NC(=S)N2CCC(NC(=O)c3ccccc3)CC2)cc1 | -15% | 3% | -19% | 8 | -18% | -6%
CCN(CC)S(=O)(=O)c1ccc(OC(C)C)c(NC(=O)c2c3c(nc4ccccc24)CCN(Cc2ccccc2)C3)c1 | 2% | 6% | 12µM* | -14 | -59% | 13µM*
CCc1ccccc1NC(=O)N1CCc2c([nH]c3ccccc23)C1c1ccc(C)cc1 (stereo not given) | . | 5% | 15µM* | . | -57% | 16µM*
Cc1cccc(NCc2ccc([N+](=O)[O-])s2)c1 | -1% | . | -3% | -21 | -2% | -1%
Cc1nn(C(=O)COc2ccccc2)c(C)c1Sc1ccccc1 | . | . | -17% | . | -5% | -14%
COc1ccc(NCc2cc3cc4c(cc3n(CC(=O)Nc3cc(C)ccc3C)c2=O)OCCO4)cc1 | -1% | 0% | . | . | 3% | .

Source: PubChem BioAssay
